Common to all, as to assay type: functional
Experiment [1] concerns Plasmodium falciparum. The experiment is described as follows: GSK_TCMDC: Inhibition of Plasmodium falciparum 3D7 in whole red blood cells, using parasite LDH activity as an index of growth. Test compounds present at 2uM.
The test system of experiment [2] is Plasmodium falciparum. The experiment is described as follows: GSK_TCMDC: Inhibition of Plasmodium falciparum Dd2 in whole red blood cells, using parasite LDH activity as an index of growth. Test compounds present at 2uM.
The test system of the next experiment is HepG2. The experiment is described as follows: GSK_TCMDC: Percent inhibition of human HepG2 cell line. Test compounds present at 10uM.

The values that follow come from ChEMBL document CHEMBL1157539, “Thousands of chemical starting points for antimalarial lead identification” (Nature, 2010).

On to `CC(C)C[C@H](Nc1ccnc(NCC2CCCCC2)n1)C(=O)NCCc1ccccc1.O=C(O)C(F)(F)F`, for which the Inhibition in the experiment with Plasmodium falciparum [1] is listed as 88%; in the experiment with Plasmodium falciparum [2], 66%; in the experiment on HepG2, 10%.
`CC(=NNC(S)=Nc1ccccc1Cl)c1ccccn1`: the Inhibition was found to be 100% in the experiment on Plasmodium falciparum [1], 99% in the experiment on Plasmodium falciparum [2] and 69% in the experiment with HepG2.
`COc1ccc(CNC2CCN(c3ccc(NC(=O)c4cccc(Cl)c4)cc3)CC2)cc1OC`: the Inhibition in the experiment with Plasmodium falciparum [1] turned out to be 96%; in the experiment on Plasmodium falciparum [2], 13%; with HepG2, 26%.
For `Cc1cc(-c2cccc3c(NC(=O)N4CCc5cc6nccc(N7CCN8CCC[C@H]8C7)c6cc54)cccc23)cc(C)n1.Cl`, in that order: 100%, 100% and 12%.
Turning to `Cc1cc(N[C@@H](Cc2ccccc2)C(=O)Nc2ccccc2)nc(NCC2CCCCC2)n1.O=C(O)C(F)(F)F`, the results for the Inhibition in the experiment on Plasmodium falciparum [1], in the experiment on Plasmodium falciparum [2] and with HepG2 were 98%, 55% and 12%, respectively.
For `Cc1cc(NC(=O)[C@H](CC2CCCCC2)Nc2ccc(C#N)c3ccccc23)ccc1F.O=C(O)C(F)(F)F`, in that order: 100%, 99% and 21%.
For `CS(=O)(=O)Nc1cccc(-c2cnc3[nH]cc(-c4ccc(C(=O)O)cc4)c3c2)c1`, in that order: 98%, 82% and 0%.
For `Cc1cccc(CNc2nc(C)cc(NCCC(=O)Nc3ccccc3)n2)c1.O=C(O)C(F)(F)F`, in that order: 100%, 54% and 15%.
Consider `CC(=O)Nc1cccc(C(=O)Nc2nc3ccc(-c4cc(=O)[nH]c(Nc5ccccc5Cl)n4)cc3[nH]2)c1`, for which the Inhibition in the experiment on Plasmodium falciparum [1] was 99%; in the experiment on Plasmodium falciparum [2] it was 62%; with HepG2, 0%.
For `COc1cc(NCC(O)CNc2cc(OC)c3ccccc3n2)nc2ccccc12`, in that order: 100%, 93% and 42%.
